Data from the supplement of paper PMC6897291.

Key:
RIVA [1] = assay: growth inhibition by drug plus 177Lu-lilotomab satetraxetan (1 - RLU/untreated control) (fraction); higher = stronger inhibition; settings: 177Lu-lilotomab satetraxetan 0.5 ug/ml
Procedure, shortened: (§1)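 With or without 18 h pretreatment by a radiolabelled anti-CD37 antibody conjugate (~600 MBq/mg; 0.5 µg/ml RIVA, 1 µg/ml U-2932), RIVA and U-2932 cells were washed and plated at 3,000 cells/well. Pre-printed compound doses were 10/100 nM for RIVA and 10/1,000 nM for U-2932. Growth inhibition uses RealTime-Glo RLU relative to the untreated no-drug wells. The calculation is 1 − RLU/mean of 48 such wells per plate, with reads daily from day 3 after 1 h at 37°C.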

U-2932 [2] = assay: growth inhibition by drug alone (1 - RLU/untreated control) (fraction); higher = stronger inhibition; settings: 177Lu-lilotomab satetraxetan 0 ug/ml
Procedure, shortened: as §1

RIVA [3] = assay: as above; settings: 177Lu-lilotomab satetraxetan 0 ug/ml
Procedure, shortened: as §1

U-2932 [4] = assay: growth inhibition by drug plus 177Lu-lilotomab satetraxetan (1 - RLU/untreated control) (fraction); higher = stronger inhibition; settings: 177Lu-lilotomab satetraxetan 1 ug/ml
Procedure, shortened: as §1

| SMILES | growth inhibition by drug plus 177Lu-lilotomab satetraxetan (RIVA [1]; 100 nM, time (day): 5) | growth inhibition by drug plus 177Lu-lilotomab satetraxetan (RIVA [1]; 100 nM, time (day): 6) | growth inhibition by drug alone (U-2932 [2]; 10 nM, time (day): 3) | growth inhibition by drug alone (U-2932 [2]; 10 nM, time (day): 4) | growth inhibition by drug alone (U-2932 [2]; 10 nM, time (day): 5) | growth inhibition by drug alone (U-2932 [2]; 10 nM, time (day): 6) | growth inhibition by drug alone (U-2932 [2]; 1000 nM, time (day): 3) | growth inhibition by drug alone (U-2932 [2]; 1000 nM, time (day): 4) | growth inhibition by drug alone (U-2932 [2]; 1000 nM, time (day): 5) | growth inhibition by drug alone (U-2932 [2]; 1000 nM, time (day): 6) | growth inhibition by drug alone (RIVA [3]; 10 nM, time (day): 3) | growth inhibition by drug alone (RIVA [3]; 10 nM, time (day): 4) | growth inhibition by drug alone (RIVA [3]; 10 nM, time (day): 5) | growth inhibition by drug alone (RIVA [3]; 10 nM, time (day): 6) | growth inhibition by drug alone (RIVA [3]; 100 nM, time (day): 3) | growth inhibition by drug alone (RIVA [3]; 100 nM, time (day): 4) | growth inhibition by drug alone (RIVA [3]; 100 nM, time (day): 5) | growth inhibition by drug alone (RIVA [3]; 100 nM, time (day): 6) | growth inhibition by drug plus 177Lu-lilotomab satetraxetan (U-2932 [4]; 10 nM, time (day): 3) | growth inhibition by drug plus 177Lu-lilotomab satetraxetan (U-2932 [4]; 10 nM, time (day): 4) | growth inhibition by drug plus 177Lu-lilotomab satetraxetan (U-2932 [4]; 10 nM, time (day): 5) | growth inhibition by drug plus 177Lu-lilotomab satetraxetan (U-2932 [4]; 10 nM, time (day): 6) | growth inhibition by drug plus 177Lu-lilotomab satetraxetan (U-2932 [4]; 1000 nM, time (day): 3) | growth inhibition by drug plus 177Lu-lilotomab satetraxetan (U-2932 [4]; 1000 nM, time (day): 4) | growth inhibition by drug plus 177Lu-lilotomab satetraxetan (U-2932 [4]; 1000 nM, time (day): 5) | growth inhibition by drug plus 177Lu-lilotomab satetraxetan (U-2932 [4]; 1000 nM, time (day): 6) | growth inhibition by drug plus 177Lu-lilotomab satetraxetan (RIVA [1]; 10 nM, time (day): 3) | growth inhibition by drug plus 177Lu-lilotomab satetraxetan (RIVA [1]; 10 nM, time (day): 4) | growth inhibition by drug plus 177Lu-lilotomab satetraxetan (RIVA [1]; 10 nM, time (day): 5) | growth inhibition by drug plus 177Lu-lilotomab satetraxetan (RIVA [1]; 10 nM, time (day): 6) | growth inhibition by drug plus 177Lu-lilotomab satetraxetan (RIVA [1]; 100 nM, time (day): 3) | growth inhibition by drug plus 177Lu-lilotomab satetraxetan (RIVA [1]; 100 nM, time (day): 4) |
| --- | --- | --- | --- | --- | --- | --- | --- | --- | --- | --- | --- | --- | --- | --- | --- | --- | --- | --- | --- | --- | --- | --- | --- | --- | --- | --- | --- | --- | --- | --- | --- | --- |
| C[C@]12CCC(=O)C=C1CC[C@@H]1[C@@H]2[C@@H](O)C[C@@]2(C)[C@H]1CC[C@]2(O)C(=O)CO [Hydrocortisone (Cortisol)] | 0.317 | 0.347 |  |  |  |  |  |  |  |  |  |  |  |  |  |  |  |  |  |  |  |  |  |  |  |  |  |  |  |  |  |  |
| O=C(O)CC[C@H]1CC[C@@](c2cc(F)ccc2F)(S(=O)(=O)c2ccc(Cl)cc2)CC1 | 0.543 | 0.556 | 0.105 | 0.0715 | -0.0926 | -0.0883 | 0.0344 | 0.041 | -0.0603 | -0.0323 | 0.072 | 0.0162 | -0.0366 | -0.42 | -0.186 | -0.2 | -0.179 | -0.202 | 0.00844 | 0.0724 | 0.123 | 0.147 | 0.000893 | 0.0697 | 0.0856 | 0.142 | 0.613 | 0.631 | 0.645 | 0.643 | 0.453 | 0.522 |
| CCOc1ccn(-c2ccc(F)cc2)c(=O)c1C(=O)Nc1ccc(Oc2ccnc(N)c2Cl)c(F)c1 | 0.523 | 0.514 | 0.143 | 0.12 | -0.0713 | -0.014 | 0.036 | 0.0178 | -0.127 | -0.209 | 0.0958 | 0.084 | 0.0356 | -0.0223 | -0.0283 | 0.013 | -0.000157 | -0.0616 | 0.12 | 0.152 | 0.188 | 0.258 | 0.0517 | 0.106 | 0.162 | 0.259 | 0.626 | 0.638 | 0.657 | 0.657 | 0.445 | 0.512 |
| COc1cc2/c(=N/c3ccc(Br)cc3F)nc[nH]c2cc1OCC1CCN(C)CC1 [Vandetanib (Zactima)] | 0.373 | 0.355 | -0.05 | -0.0325 | -0.0228 | 0.016 | -0.236 | -0.171 | -0.167 | -0.12 | -0.203 | -0.201 | -0.23 | -0.529 | -0.273 | -0.353 | -0.318 | -0.441 | -0.0662 | -0.0404 | -0.009 | 0.0527 | -0.276 | -0.164 | -0.119 | -0.041 | 0.331 | 0.49 | 0.516 | 0.535 | 0.268 | 0.377 |
| CN(C)CCCCSC(=N)N | 0.415 | 0.398 | 0.0803 | 0.0562 | -0.0181 | -0.016 | -0.0315 | 0.00953 | -0.0703 | -0.245 | -0.0402 | -0.0677 | -0.106 | -0.316 | -0.0334 | -0.0664 | -0.0858 | -0.22 | 0.0342 | 0.0372 | 0.0384 | 0.0444 | -0.0939 | 0.0263 | -0.0236 | -0.0661 | 0.357 | 0.498 | 0.532 | 0.544 | 0.259 | 0.415 |
| Oc1ccc(Nc2nc(-c3ccc(Cl)cc3)cs2)cc1 | 0.304 | 0.293 | 0.0714 | 0.0415 | -0.0308 | -0.079 | 0.00763 | 0.0746 | -0.00976 | -0.13 | -0.021 | -0.0647 | -0.176 | -0.522 | -0.28 | -0.263 | -0.403 | -0.57 | -0.0159 | 0.00418 | 0.0159 | -0.00943 | 0.0757 | 0.243 | 0.237 | 0.277 | 0.383 | 0.501 | 0.516 | 0.539 | 0.158 | 0.298 |
| OCCn1cc(-c2cnc3nnn(Cc4ccc5ncccc5c4)c3n2)cn1 | 0.467 | 0.46 | 0.0403 | 0.00489 | -0.0584 | -0.156 | -0.178 | -0.0659 | -0.175 | -0.214 | 0.0383 | 0.00592 | -0.0414 | -0.165 | -0.319 | -0.278 | -0.299 | -0.402 | -0.0346 | 0.043 | 0.0857 | 0.105 | 0.0296 | 0.08 | 0.0788 | 0.176 | 0.521 | 0.575 | 0.599 | 0.603 | 0.384 | 0.474 |
| CS(=O)(=O)N1CCN(Cc2cc3nc(-c4cccc5[nH]ncc45)nc(N4CCOCC4)c3s2)CC1 | 0.486 | 0.45 | -0.0712 | -0.0515 | -0.0456 | 0.0469 | 0.69 | 0.786 | 0.802 | 0.82 | -0.0821 | -0.12 | -0.138 | -0.212 | 0.604 | 0.409 | 0.327 | 0.221 | -0.0212 | -0.0112 | 0.0169 | 0.184 | 0.81 | 0.875 | 0.897 | 0.913 | 0.351 | 0.467 | 0.488 | 0.493 | 0.532 | 0.5 |
